Experimental data published in ChEMBL document CHEMBL4513216, “Probing the Open Global Health Chemical Diversity Library for Multistage-Active Starting Points for Next-Generation Antimalarials” (ACS Infect Dis, 2020).
Out of some 69,000 compounds screened, about 8,600 (12%) showed an effect of 50% or more. This is one part of a sample in which strong results are shown more often than they occur.

tested on: Plasmodium berghei; assay: Screen against P. berghei liver stage (PbLuc), transformed with Luciferase, at 10uM; format: functional, HepG2; details: tested at 10 uM

Row | SMILES | INHIBITION [%]
1 | CC(=O)N1CCCC2(C1)CN(C(=O)Cc1ccccc1)CCO2 (stereo not given) | 41.6
2 | Cc1cnn(C2CN(c3ccccc3S(=O)(=O)C(F)(F)F)C2)c1 | 89.4
3 | CC(c1ccccc1)N(C)C(=O)CNCCn1cccn1 (stereo not given) | 31.1
4 | Cc1nc(-c2nc(C(=O)NC3CC3)c3ccccn23)cn1C(C)C | 43
5 | CCn1nc(C)c2nc(C(C)C)nc(N3CCOCC3)c21 | -38.8
6 | NC(=O)c1cc(-n2cc(-c3cccc(C(=O)O)c3)cn2)cs1 | 5.17
7 | CN(C)CCCN(Cc1cnn(C)c1)Cc1ccco1 | -9.35
8 | CN(CCC(O)c1ccccc1)Cc1nc(-c2ccccc2)no1 (stereo not given) | 62.9
9 | O=C(O)C1(Cc2cc(-c3ccccc3F)no2)CCOCC1 | 21.9
10 | FC(F)(F)c1n[nH]c2c1CN(Cc1cn3ccccc3n1)CC2 | 49.1
11 | CC(C)NC(=O)c1nnn(-c2cccc(C(F)(F)F)c2)c1C1CC1 | 58.5
12 | Cc1ccc(N2C[C@H](C(=O)NCC3CC3)[C@@H]3CCO[C@@H]3C2)nn1 | 42.7
13 | Cc1ccc(Cn2nc(C)c3c(C(=O)O)c(Cl)c(C)nc32)cc1 | 3.52
14 | CCN1CC2(CC1=O)CN(Cc1cccs1)CCN(C(=O)C(C)C)C2 (stereo not given) | -9.76
15 | COc1ccc2c(c1)[nH]c1c(N(C)CC3OCCO3)ncnc12 | -13.6
16 | CN(C)C(=O)COC[C@@]12CCC[C@@H]1CN(C1CCCC1)C2 | -25.7
17 | NS(=O)(=O)CCCC(=O)N1CCC2(CC1)c1ccccc1CC2O (stereo not given) | -38.8
18 | CCCS(=O)(=O)N1CCC2(CN(c3ccccc3)C(=O)CN2C)C1 (stereo not given) | 41.2
19 | COc1cc2c(cc1CCC(=O)O)CCC2 | -5.7
20 | O=C(Nc1cccnc1)NC1(c2cccc(F)c2)CC1 | -2.39
21 | Cc1nn(CCC#N)c(C)c1CCC(=O)N(C)Cc1ccc(F)cc1F | 78.3
22 | O=C(NCc1sc2ccccc2c1Cl)c1cc2n(n1)CCNC2 | 25.1
23 | CCCn1nccc1NC(=O)CN1CCc2c(nc(C(C)C)n2C)C1 | 12.7
24 | Cc1nc(-c2cncnc2C2CCCNC2)no1 (stereo not given) | -3.45
25 | c1cnn(Cc2ccc(CN3CCC4(CCCNC4)C3)cc2)c1 (stereo not given) | 3.96
26 | CC(C)c1noc(C2CC(=O)N(CCN(C)C)C2)n1 (stereo not given) | 16.5
27 | COC(=O)C(CO)NC(=O)c1cn(Cc2ccccc2F)nn1 (stereo not given) | -4.4

Row | SMILES | INHIBITION [%]
28 | COc1ccc(C[C@H]2CN(C(=O)c3ncccn3)CC[C@@H]2OC)cc1 | 27.2
29 | CCN(C)c1ccc(C(=O)NCCCc2ccccn2)cn1 | -17.9
30 | Cc1ccc(CN2CCCC3(CCCC(=O)N3C)C2)s1 (stereo not given) | 4.98
31 | Cc1nccn1-c1ccc(NS(=O)(=O)c2cnn(C)c2)cn1 | 4.95
32 | COCCNc1cc(C2CCCNC2)ccn1 (stereo not given) | -14.775
33 | Cc1ccn(CCC(=O)NCc2ccco2)n1 | 26
34 | CN1CCN(c2cc(CNCc3cccc4c3OCO4)ccn2)CC1 | 73.9
35 | O=C(Cn1cc(-c2ccccc2)cn1)N1CCNC1=O | -7.53
36 | Cc1cccc(CNC(=O)CCc2c(C)nc3cc(O)nn3c2C)n1 | 33.3
37 | Cc1nc(CN(C)C2CCN(CCc3cccs3)C2)no1 (stereo not given) | 39.2
38 | CC(C)n1ccc(C(=O)N2CCCC(n3cncn3)C2)n1 (stereo not given) | 31.9
39 | CN1CCN(Cc2cccc(NCc3ncc[nH]3)c2)CC1 | -13.9
40 | CC(C)(C)c1ncc(C(=O)NCc2cccc(C(=O)N3CCCC3)c2)s1 | -12.9
41 | COc1cccc2cc(CNC(=O)N3CCC(N4CCCC4)C3)oc12 (stereo not given) | 54.4
42 | CCn1c(NCc2ccc(OC)cc2)nc2c(C)nn(C)c2c1=O | 13.5
43 | COc1ccc(CC(=O)N2CC[C@@H]3CN(C)S(=O)(=O)[C@@H]3CC2)cc1 | 37.5
44 | Cc1cnc(NCc2ccncc2)nc1-c1cnn(C)c1 | 2.15
45 | Cc1c(-c2ccccc2)ncn1CCCNc1cccnc1 | 22.7
46 | Cc1ccc(S(=O)(=O)N2CC[C@@H]3C[C@H](NC(=O)c4ccncc4)[C@@H]32)cc1 | 20.4
47 | CN(C)C(=O)c1c[nH]nc1-c1ccc(CNC(=O)c2cnccn2)cc1 | 0.5
48 | O=C(c1cnc(Nc2ccccc2)nc1)N1CCCC2(CCNC2)C1 (stereo not given) | 58.1
49 | CCc1ccc(-n2nnc(C(=O)O)c2-c2ccncc2)cc1 | 6
50 | CCSCCn1cc(-c2ncc[nH]2)nn1 | 59.1
51 | CC1CN(C)CCN1C(=O)c1ccn(-c2ccc(F)cc2)n1 (stereo not given) | 56.6
52 | Fc1ccc(-c2nnc(CN3CCn4c(nnc4C4CC4)C3)o2)cc1 | 0.0932
53 | Cc1cncc(C(=O)N2CCCC(O)(CO)C2)c1 (stereo not given) | 15.1
54 | Cc1cccc(CN2CCN(Cc3ccccc3)CC(O)C2)n1 (stereo not given) | 16.8

Row | SMILES | INHIBITION [%]
55 | c1ccc2nc(N3CCCC(Cn4cncn4)C3)cnc2c1 (stereo not given) | -2.55
56 | Cc1nc2c(c(=O)n1C)CCN(Cc1cc3cc[nH]c3cn1)CC2 | 19.8
57 | Cc1nn(C)cc1C1=NS(=O)(=O)N(C)C(C(=O)Nc2ccc(Cl)cc2)=C1 | 77.7
58 | COc1ccc(C)cc1C(C)NS(=O)(=O)c1ccc2c(c1)CCC(=O)N2 (stereo not given) | 54.5
59 | CO[C@H]1CN(Cc2ccccc2F)C[C@@]12CCCO2 | 5.56
60 | COc1ccc(C)nc1NC(=O)Cc1c(C)nn(C)c1C | 41.6
61 | Cc1cccc(OCC2CCCN(C(=O)CCn3ccccc3=O)C2)c1 (stereo not given) | -10.2
62 | c1cnc(N2CCN(C3CCC[C@@H]4CN(CC5CC5)C[C@H]34)CC2)nc1 (stereo not given in full) | -34.7
63 | Cc1ccnc(C2COCCN2C)n1 (stereo not given) | 8.905
64 | CS(=O)(=O)c1cncnc1C1CCCNC1 (stereo not given) | 20.4
65 | CN(CCc1ccccn1)C(=O)Nc1cccnc1N1CCCC1 | 44.7
66 | Cc1ccc(C(=O)NS(C)(=O)=O)cc1I | 32.3
67 | Cc1ncsc1CN1CC[C@H]2OCC[C@@]2(C(=O)NC2CC2)C1 | -45.5
68 | NC(=O)CCn1cc(CNCCCc2csc(N)n2)c2ccccc21 | 29
69 | Cc1nccn1C1CCCN(C(=O)c2cccc(-n3cccc3)c2)C1 (stereo not given) | 43.2
70 | N#Cc1ccc(N2CCCC3(CCC(=O)N3CC3CC3)CC2)nc1 (stereo not given) | 56.6
71 | CS(=O)(=O)N1C[C@H]2CC[C@@H](C1)N(Cc1ccsc1)C2 | 10.2
72 | Cc1noc(C)c1CN1C(=O)[C@@H]2CC[C@H]1CN(Cc1ccc(Cl)cc1)C2 | -48.1
73 | CN(C)c1cncc(C2CCN(CC3(O)CCCCC3)CC2)n1 | 37.6
74 | Cc1ccc(CN(C)C(=O)c2cc(Cn3ccnc3C(C)C)[nH]n2)o1 | 42.3
75 | CC(=O)c1cccc(OCCCC(=O)N(C)Cc2cnn(C)c2)c1 | 82.2
76 | CN(C)C(=O)CC1CC2(CCNCC2)c2cc(F)ccc21 (stereo not given) | 59.1
77 | CSc1ncccc1C(=O)N1C[C@@H]2CC[C@H]1CN(c1ncccn1)C2 | 15.1
78 | O=C(NCCn1ccnc1-c1cc2n(n1)CCCNC2)c1ccncc1 | 32
79 | Cc1ccc(N2CCCC(NCc3sccc3C)C2)nn1 (stereo not given) | 36.1
80 | Cc1cc(N(C)C)nc(C2CCCN2)n1 (stereo not given) | 15.5
81 | O=C(c1ccnnc1)N1CCC2(CC1)CN(c1ccccn1)CCO2 | 33.4

Row | SMILES | INHIBITION [%]
82 | O=C(N1CCCC1)N1CCC2(CCCN(CCOc3ccccc3)C2)C1 (stereo not given) | 69.9
83 | CCn1nc(C)c2nc(C(C)C)nc(NCC(C)O)c21 (stereo not given) | -3.11
84 | Cc1ccnc(OC[C@]23COC[C@H]2CN(C(=O)c2ccnn2C)C3)n1 | 43.1
85 | CCn1nc(C)c(C(=O)Nc2ccc3c(c2)C(C)(C)C(=O)N3C)c1C | 23.4
86 | COCCN1C[C@@H]2CN(Cc3ccsc3)CCC[C@]2(C(=O)O)C1 | 3.47
87 | O=C(Cn1cccn1)NCC(c1cccs1)N1CCCC1 (stereo not given) | 28
88 | OCC(O)CSCc1ccc(F)cc1Cl (stereo not given) | -15.6
89 | O=C(Cn1c(=O)oc2ccccc21)N1Cc2cncnc2C1 | 15.4
90 | CC(CNC(=O)c1ccn(-c2ccc(F)cc2)n1)Cn1cccn1 (stereo not given) | 39.6
91 | CCC(O)CN1CCN(C(=O)c2sccc2C(C)C)CC1 (stereo not given) | 23.4
92 | Cn1cc(S(=O)(=O)N(CC(F)(F)F)C2CC2)cc1C(N)=O | -29.2
93 | COc1cccc(-c2n[nH]c3c2CN(C(=O)c2cccc(=O)[nH]2)CC3)c1 | 53.8
94 | Fc1ccccc1CN1C[C@@H]2CN(Cc3cccnc3)CCO[C@@H]2C1 | 27.5
95 | Cc1cc(NC(=O)CN2CCCC2c2noc(C3CC3)n2)no1 (stereo not given) | 21.6
96 | O=C(CS(=O)(=O)Cc1ccc(F)cc1)NC1CCCCNC1=O (stereo not given) | -90.9
97 | CC(C)N(CCS(C)(=O)=O)Cc1csc(-c2ccccc2F)n1 | 33.2
98 | CC(=O)N1CCCCC1c1nc2c(c(NC3CCCC3)n1)CN(C)CC2 (stereo not given) | 38.2
99 | O=C(NCCCSc1ccc(F)cc1)C1CCc2cn[nH]c2C1 (stereo not given) | 50.8
100 | CCCc1nc(NCCCn2cccn2)c2c(n1)c(C)nn2CC | 27.5
101 | Cc1ccc(Cl)cc1N1CCN(CC(=O)NC(C)c2ccco2)CC1 (stereo not given) | 26.8
102 | CN(C)CCC1CCN(Cc2ccn(C)c(=O)c2)CC1 | -8.11
103 | Cc1nn(C)c(C)c1C1COCCN1C(=O)c1ccc(Cl)o1 (stereo not given) | -16
104 | CS(=O)(=O)CCC(=O)NC1(c2cccc(C(F)(F)F)c2)CCC1 | 65.6
105 | CN1CC(=O)N(c2ccsc2)CC12CCN(C(=O)c1cccn1C)C2 (stereo not given) | 19.4
